Test results taken from PubChem BioAssay AID2289 (National Center for Advancing Translational Sciences (NCATS), 2010).
Out of some 340,000 compounds screened, about 3,300 (0.97%) were called active. Inconclusive results (about 9%) are left out. Calls follow the shape of the dose curve; as a rule, active = well fitted inhibition curve with a large enough effect; inconclusive = small, poorly fitted or top-dose-only effect, or effect the other way; inactive = flat fitted curve, though single readings scatter. The list shows a part of the results.

Assay: qHTS Assay for Modulators of miRNAs and/or Inhibitors of miR-21; also: nearly all actives have a fitted effect of over 55% in size
Conditions: HeLa miR-21-FLuc reporter, luciferase luminescence, 48 h; actives lower the signal
Method in brief: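 HeLa miR-21-FLuc reporter line, endogenous miR-21; 2000 cells/well in DMEM/10% FBS; compound titration up to ~40uM final, 48 h, 37 degree Celsius; luciferase detection reagent, 15 min lysis, CCD luminescence.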
Potency is read from the fitted curve at half-maximal effect.

Potency, active:
Cc1ccc2nc(N3C(=O)C(O)=C(C(=O)c4ccco4)C3c3cccs3)sc2c1 (stereo not drawn) 5.21 µM, CC(O)CNc1ncnc2cc(-c3ccc(F)cc3)sc12 (stereo not drawn) 4.65 µM, CCOC(=O)c1cnc(SCCc2ccccc2)nc1N 1.65 µM, O=C(O)c1ccc(N/N=C/c2ccc(-c3cc(Cl)ccc3Cl)o2)cc1 6.56 µM, CN1CCN(c2nc(-c3cc4ccccc4o3)cs2)CC1 5.21 µM, Oc1ccc(-c2csc(Nc3ncccn3)n2)cc1O 5.85 µM, COc1ccc2oc(=O)c(C(=O)N3CCN(c4ccccc4C)CC3)cc2c1 2.07 µM, Cc1ccc(OCC(=O)Nc2ccc3c(c2)OCO3)c([N+](=O)[O-])n1 7.36 µM, Cc1ccc2nc(-c3ccc(NC(=O)CSc4nc(N)cc(=O)[nH]4)cc3)sc2c1 8.26 µM, Nc1nc(-c2cc3ccccc3o2)cs1 2.33 µM, Cc1cc(C)n2nc(SCCOc3ccccc3F)nc2n1 11.7 µM, Nn1c(SCc2ccccc2)nc2ccccc21 4.14 µM, C=CCn1c(SCC(N)=O)nc2scc(-c3ccc(C)o3)c2c1=O 5.85 µM, c1ccc(-c2onc3cc4c(cc23)OCCO4)cc1 2.07 µM, CC1=C(c2ccc(C)cc2)[N+](=O)C(C)(C)N1[O-] 3.69 µM, Cc1ccc2oc(=O)c(/C=C(\O)c3cccs3)nc2c1 4.65 µM, Cc1ccc(-c2nn(-c3ccccc3)cc2CO)o1 1.47 µM, CCOC(=O)c1cnc2c(-c3ccccc3)cnn2c1C 0.927 µM, Cc1ccc(NC(=O)NC(=O)N(C2CCCCC2)S(=O)(=O)c2ccccc2)cc1 16.5 µM, CCOC(=O)c1cnc(SCc2ccc(C)cc2)nc1N 7.94 µM, Cc1ccc2nc(-c3ccc(NC(=O)C(C)N4C(=O)c5ccccc5C4=O)cc3)sc2c1 (stereo not drawn) 1.17 µM, Fc1ccc(Nc2ccc(-c3ccc(F)cc3)nn2)cc1 3.29 µM, C/C(=N/NC(=O)c1cccs1)c1cccs1 2.93 µM, O=C(CCN1C(=O)c2ccccc2C1=O)Nc1ccc(-c2nc3ccccc3s2)cc1 0.261 µM, CCc1cc(C(=O)NNC(=S)Nc2cccc(C)c2)cs1 4.14 µM, Cc1cccc(Nc2nc(-c3ccc(O)c(O)c3)cs2)n1 8.26 µM, O=C(NCCc1c[nH]c2ccccc12)c1ccc(F)cc1F 9.27 µM, O=C(CSc1nc2ccccc2o1)c1cc2ccccc2oc1=O 14.7 µM, O=C(/C=C\Nc1ccc2c(c1)OCO2)c1ccc2c(c1)OCO2 5.85 µM, COc1ccc(NC(=O)c2cc3ccccc3o/c2=N\NS(=O)(=O)c2ccc(C)cc2)cc1 3.29 µM, Cc1ccc(Nc2nc(-c3ccncc3)cs2)cc1 0.656 µM, Fc1ccc(/C=N/Nc2ccccn2)cc1 8.26 µM, Nc1nc2c(-c3ccc(Br)cc3)nnn2c2ccccc12 0.261 µM, CC(=O)Oc1ccc(-c2csc(Nc3cccc(C)n3)n2)cc1 1.47 µM, CN(C)c1ccc(/C=N\Nc2ccccn2)cc1 0.521 µM, CCc1ccc2oc(-c3cc(N)cc(C)c3O)nc2c1 2.93 µM, COc1ccc(NC(=O)c2cc3ccccc3o2)c(OC)c1 0.585 µM, Clc1ccc(Cc2nnc(-c3cccs3)o2)cc1 18.5 µM, O=C(OC1CCCCC1)c1cc2ccccc2oc1=O 16.5 µM, O=C(Nc1ccccc1)Nc1ccc2ccccc2c1 2.93 µM, N#Cc1ccc(-c2csc(NC3=NCCCCC3)n2)cc1 6.56 µM, Cc1nn(-c2ccc(Br)cc2)c(=O)c2ccccc12 2.93 µM, CC1=NN(C(N)=S)C(=O)C1N=Nc1ccc(C)cc1C (stereo not drawn) 3.69 µM, Cc1ccccc1Nc1nnc(SCC(=O)NC(=O)Nc2ccc3c(c2)OCCO3)s1 10.4 µM, Clc1ccc(CSc2nnc3ccccn23)c(Cl)c1 16.5 µM, Cc1cc(C)n2nc(SCCOc3ccccc3)nc2n1 7.36 µM, Nc1c(-c2cccc([N+](=O)[O-])c2)nc2ccccn12 5.85 µM, Cc1ccc(Nc2nc(C3CC3)cs2)cc1 1.65 µM, Nc1ccccc1C(=O)NNC1=C(C(=O)C(F)(F)F)CCC1 5.21 µM, Cc1ccsc1/C=N\NC(=O)c1cc(C(C)(C)C)[nH]n1 4.14 µM, O=C(Nc1ccc2c(c1)OCCO2)C1CC1c1ccccc1 (stereo not drawn) 7.36 µM, Cc1ccc(-c2nnc(-c3cccnc3)o2)cc1 4.65 µM, O=C(C[n+]1cn(C(F)F)c2ccccc21)c1ccc(OC(F)F)cc1 5.85 µM, COc1cc(C2Nc3ccccc3C(=O)N2c2ccc(Cl)cc2)c(Cl)cc1OCC(=O)O (stereo not drawn) 2.33 µM, CC(=O)NCCC(=O)Nc1nc2ccc(Oc3ccccc3)cc2s1 1.65 µM, Cn1c(CCCOc2ccc(Cl)cc2Cl)n[nH]c1=S 13.1 µM, CCc1cccc2c(C(=O)COC(=O)c3ccccc3)c[nH]c12 16.5 µM, Cc1ccc(Nc2nc(C)cs2)cc1 6.56 µM, CCc1cc(C(=O)Nc2ccc(C)cc2Br)cs1 1.04 µM, COc1ccc(/C(N)=N/OC(=O)C2CCCCC2)cc1 4.65 µM, O=C(NCc1ccco1)c1cc(-c2ccccc2)on1 7.36 µM, O=C(CC1CS(=O)(=O)CC1CC(=O)Nc1ccc2c(c1)OCCO2)Nc1ccc2c(c1)OCCO2 (stereo not drawn) 7.36 µM, CC(=O)N=C(N)Sc1nc2ccccc2[nH]1 2.33 µM, CCN(CC)C(=O)c1cc2sc3ccccc3c2s1 3.29 µM, CC1(C)C=Cc2cc3ccc(=O)oc3cc2O1 13.1 µM, O=C(NC12CC3CC(CC(C3)C1)C2)c1ccc(-c2ccc(Br)cc2)o1 7.36 µM, Cc1cc(C)c2c(N)c(C(=O)N/N=C/c3cccs3)sc2n1 1.47 µM, CCc1ccc(OCC(=O)N2CCc3ccccc32)cc1 4.65 µM
